# Data as given in PubChem BioAssay AID504339 (National Center for Advancing Translational Sciences (NCATS), 2011).
# In all, about 390,000 compounds went through this assay and about 17,000 (4.4%) were called active. Entries that show only a call come without a potency. Inconclusive results (about 8%) are left out. The call rests on the fitted dose curve; in most records, active means well fitted inhibition curve with a large enough effect; inconclusive means small, poorly fitted or top-dose-only effect; inactive means no such curve, though single readings can be large or run the other way. The full list was thinned out, with actives kept by preference.
# Target: Lysine-specific demethylase 4A (Homo sapiens) (UniProt O75164)
# Experiment: qHTS Assay for Inhibitors of JMJD2A-Tudor Domain; further: nearly all actives have a fitted effect of over 50% in size
# Settings: AlphaScreen JMJD2A-Tudor / H3K4me3 peptide binding; series mostly up to 114 µM
# Potency means the concentration at half of the fitted maximal effect.
# Chain of Lysine-specific demethylase 4A (Homo sapiens) (O75164 whole entry, looked up, the tested form may be a part): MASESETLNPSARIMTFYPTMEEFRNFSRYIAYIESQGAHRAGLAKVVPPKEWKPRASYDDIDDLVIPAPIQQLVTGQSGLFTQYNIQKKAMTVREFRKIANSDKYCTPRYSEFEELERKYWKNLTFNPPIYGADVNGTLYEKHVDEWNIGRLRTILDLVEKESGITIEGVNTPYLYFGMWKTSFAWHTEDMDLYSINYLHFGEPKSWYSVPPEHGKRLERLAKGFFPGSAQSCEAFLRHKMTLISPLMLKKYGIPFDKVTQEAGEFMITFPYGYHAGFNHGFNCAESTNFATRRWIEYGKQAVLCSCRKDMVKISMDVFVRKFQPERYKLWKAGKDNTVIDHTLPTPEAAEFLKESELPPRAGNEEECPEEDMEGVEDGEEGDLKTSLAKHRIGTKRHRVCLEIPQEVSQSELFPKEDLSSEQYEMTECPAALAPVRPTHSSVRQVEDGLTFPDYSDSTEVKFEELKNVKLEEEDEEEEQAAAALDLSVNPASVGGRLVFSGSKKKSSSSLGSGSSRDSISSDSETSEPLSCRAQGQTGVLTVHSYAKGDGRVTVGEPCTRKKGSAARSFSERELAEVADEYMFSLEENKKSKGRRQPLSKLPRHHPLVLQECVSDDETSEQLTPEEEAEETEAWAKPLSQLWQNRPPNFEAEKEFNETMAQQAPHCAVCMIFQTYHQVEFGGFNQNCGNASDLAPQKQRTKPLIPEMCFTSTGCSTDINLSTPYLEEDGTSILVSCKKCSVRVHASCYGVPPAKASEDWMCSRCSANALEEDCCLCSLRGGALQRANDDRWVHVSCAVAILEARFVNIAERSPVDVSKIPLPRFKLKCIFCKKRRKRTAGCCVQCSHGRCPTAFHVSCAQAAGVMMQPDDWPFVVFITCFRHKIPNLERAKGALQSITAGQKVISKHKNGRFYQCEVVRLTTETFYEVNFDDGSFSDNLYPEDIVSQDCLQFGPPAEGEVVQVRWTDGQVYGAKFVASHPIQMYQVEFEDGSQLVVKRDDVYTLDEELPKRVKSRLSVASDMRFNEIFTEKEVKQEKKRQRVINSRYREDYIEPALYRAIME
row,SMILES,Potency
1,Fc1ccc(Nc2nc(SCc3ccccc3Cl)nc3ccccc23)cc1,inactive
2,CCOc1cc(CO)ccc1OCC(=O)N1CCCCC1,inactive
3,Oc1ccc(/C=N/N(Cc2ccccc2)c2ccccc2)cc1,44.7 µM (active)
4,CCOC(=O)C1=C(CN2CCCCCC2)NC(=O)NC1c1cccc([N+](=O)[O-])c1 (stereo not given),inactive
5,O=C(c1cccc(Cl)c1)N1CCN(CCc2ccncc2)CC1,inactive
6,CCN(CC)S(=O)(=O)c1ccc2c(c1)N(CC(=O)NCC(C)c1ccccc1)C(=O)CO2 (stereo not given),inactive
7,CCn1c(C(C)NC(=O)c2ccc(C)cc2)n[nH]c1=S (stereo not given),6.31 µM (active)
8,COc1ccc(NS(=O)(=O)c2cc(NC(=O)/C=C/c3cc(OC)c(OC)c(OC)c3)ccc2N2CCCCC2)cc1,inactive
9,Cc1ccc2c(c1)C(c1ccccc1)N(C(=O)c1ccc(S(=O)(=O)N3CCOCC3)cc1)CC(=O)N2 (stereo not given),50.1 µM (active)
10,Fc1ccc(-n2ncc3c(Nc4ccc(Oc5ccccc5)cc4)ncnc32)cc1,inactive
11,COc1cc(OC)cc(-c2c(-c3cccs3)c3cc(-c4ccc(OC)nc4)ccc3n2C)c1,inactive
12,O=C(CN1C(=O)COc2ccc(Cl)cc21)Nc1ccc(N2CCOCC2)cc1,inactive
13,Cc1ccc(OCc2nnc(SC3CCc4ccccc4C3=O)n2C)cc1 (stereo not given),28.2 µM (active)
14,Cc1ccccc1C(=O)Nc1nnc(S(=O)(=O)N(C)c2ccc(Cl)cc2)s1,inactive
15,CCOc1ccc(CNC(=O)c2ccc3nc(CC)c(CC)nc3c2)cc1OC,inactive
16,c1ccc2c(CCN3CCNC[C@H]3Cc3cccc4ccccc34)cccc2c1,56.2 µM (active)
17,CC(=O)N1c2ccc(S(=O)(=O)N3CCCCCC3)cc2CC1C(=O)NCc1ccccc1C (stereo not given),inactive
18,CS(=O)(=O)N(CC(=O)NCc1ccco1)c1ccc2c(c1)OCO2,inactive
19,CCN1CCN(C(=O)N[C@@H](C(=O)N[C@@H]2C(=O)N3C(C(=O)O)=C(CSc4nnnn4C)CS[C@H]23)c2ccc(O)cc2)C(=O)C1=O,inactive
20,CCCNC(=O)c1ccc2c(c1)ncn2-c1ccc(C)cc1C,inactive
21,Cc1ccc(S(=O)(=O)N2CCN(c3ccccc3)CC2)cc1C,inactive
22,COCCCNC(=O)[C@H]1N2C(=O)c3ccccc3C2SC1(C)C (stereo not given in full),22.4 µM (active)
23,O=C(CSc1nc(=O)[nH]c2c1CCCC2)Nc1cc(C(F)(F)F)ccc1Cl,inactive
24,O=C(c1cccc(Br)c1)N1CCN(Cc2cc(=O)n3nc(-c4ccccc4)sc3n2)CC1,inactive
25,COc1ccc(-c2c(C)c3ccc(O)c(CN4CCN(C)CC4)c3oc2=O)cc1OC,inactive
26,Cc1cc(OCC(=O)NC2CCN(C)CC2)ccc1[N+](=O)[O-],inactive
27,COC(=O)CC1Oc2ccccc2-n2cc(-c3ccccc3)nc21 (stereo not given),inactive
28,O=C(N/N=C/c1ccccn1)c1cccnc1,79.4 µM (active)
29,Cc1ccc2nc(COc3ccc(NC(=O)COc4ccccc4F)cc3)cc(=O)n2c1,inactive
30,O=C(CCS(=O)(=O)c1ccc2c(c1)NC(=O)CO2)Nc1cccc(C(F)(F)F)c1,inactive
